Bioassay records: PubChem BioAssay, National Center for Advancing Translational Sciences (NCATS)
ALOX12 inhib: blocks human 12-lipoxygenase activity; purified 12-hLO, xylenol orange hydroperoxide absorbance; Potency, µM (titrated, usually from 57.1 µM), inactives show at the highest dose activity change, negative = inhibition, hits mostly inhibitors; P18054; 150,000 tested, 0.12% active; active means well fitted inhibition curve with a large enough effect; inconclusive means small, poorly fitted or top-dose-only effect; further: potency means the concentration at half of the fitted maximal effect; nearly all actives have a fitted effect of over 55% in size
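Purified human 12hLO (150 nM), preincubated 15 min with compound, then 40 uM arachidonic acid for 30 min, room temperature, Hepes pH 7.0 with 0.01% Triton X-100. Hydroperoxide detected by ferrous iron/xylenol orange; 573/405 nm absorbance ratio gives reaction progress.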
LMNA splice mod: changes lamin A minigene splicing in HeLa cells | HeLa LMNA splicing GFP/RFP minigene ratio, 48 h | Potency, µM (series often up to 46.1 µM), for inactives: at the top dose ratio change, negative = inhibition, most hits filed as inhibitors | 200,000 tested, 0.01% active; active means well fitted inhibition curve with a large enough effect in the signal ratio, with a control signal flat, not every such curve was filed as active; inconclusive means small, poorly fitted or top-dose-only effect, or effect the other way, or a change in a side signal; the % refers to the signal ratio; further: potency means the concentration at half of the fitted maximal effect
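S3 HeLa stable clones carrying a lamin A-EGFP splicing minigene plus DsRed2 were seeded at 600 cells/well in Opti-MEM with 2% FBS, pin-dosed and incubated 48 h at 37°C. Acumen cytometry (488 nm) gave the GFP/RFP total-intensity ratio.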
HPGD block: HPGD (human) dehydrogenase inhibition | purified HPGD, NADH fluorescence kinetic, PGE2 substrate | 150,000 tested, 4.3% active | Potency, µM, for the others: top-dose activity change, negative = inhibition, hits mostly inhibitors | P15428; further: potency means the concentration at half of the fitted maximal effect
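20 nM HPGD preincubated 15 min at room temperature with compound in 50 mM Tris-HCl pH 8, 0.01% Tween 20. Started with 1 mM NAD+ and 30 uM prostaglandin E2; NADH fluorescence (360/450 nm) read 5 times over 30-s intervals, last minus first.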
ALDH1A1 inh: ALDH1A1 (human) enzyme inhibition | P00352 | Purified ALDH1A1, NADH fluorescence, propionaldehyde substrate | Potency, µM (top dose mostly 75.3 µM), inactives show top-dose activity, negative = inhibition, most hits filed as inhibitors | 220,000 tested, 7.3% active | AID 1030;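 further: potency means the concentration at half of the fitted maximal effect; plate controls were no enzyme wells and a reference inhibitor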
Target sequence (P00352 whole entry, looked up): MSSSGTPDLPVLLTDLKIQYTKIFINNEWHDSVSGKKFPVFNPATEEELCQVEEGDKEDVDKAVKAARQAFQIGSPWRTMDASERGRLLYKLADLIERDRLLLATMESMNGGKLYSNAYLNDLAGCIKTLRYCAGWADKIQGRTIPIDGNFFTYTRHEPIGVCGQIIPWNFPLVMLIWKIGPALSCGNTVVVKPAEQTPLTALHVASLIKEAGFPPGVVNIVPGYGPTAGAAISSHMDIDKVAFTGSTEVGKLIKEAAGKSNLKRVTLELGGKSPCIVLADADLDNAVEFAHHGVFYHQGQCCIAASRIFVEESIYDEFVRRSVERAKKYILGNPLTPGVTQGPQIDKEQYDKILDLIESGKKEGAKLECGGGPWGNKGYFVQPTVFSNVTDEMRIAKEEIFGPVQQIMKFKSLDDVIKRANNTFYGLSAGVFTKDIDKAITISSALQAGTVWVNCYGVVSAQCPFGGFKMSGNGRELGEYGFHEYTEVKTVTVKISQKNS
PNC inhibitor: blocks assembly of the perinucleolar compartment. PC3M PTB-GFP, PNC prevalence imaging, 16 h; hits give low values. activity change (PNC), negative = inhibition, % at 10 µM. 140,000 tested, 3.1% active;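 active means readout at or below -70, meaning at least 70% loss of cells showing the perinucleolar compartment, a nuclear body marking cancer cells; inconclusive means readout between -30 and a set limit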;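 further: plate controls were DMSO wells for no effect and camptothecin positive control wells for full effect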
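PC3M cells stably expressing PTB-GFP, 750–1000 cells/well, treated 16 h at 37 °C with compound (23 nl of library stock), in duplicate. After paraformaldehyde fixation and Hoechst stain, imaged at 20x; PNC prevalence scored by image analysis.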
Active calls of the source: *; ? = inconclusive; . = no result given; [ ] = remark or other dose. This is a sample that favours compounds with a hit; in the whole collection about 10% have one here. Unless noted, the call rests on the fitted dose curve; in most records, active means well fitted inhibition curve with a large enough effect (not every such curve was filed as active); inconclusive means small, poorly fitted or top-dose-only effect, or another doubt; inactive means no such curve, though single readings can be large or run the other way. Unless noted, on the % scale 0 is the no-effect control and ±100 the full control effect.

SMILES	ALOX12 inhib	LMNA splice mod	HPGD block	ALDH1A1 inh	PNC inhibitor
Cc1cc2c(=O)n(Cc3ccco3)c(SCC(=O)N3CCCc4ccccc43)nc2s1	-5%	?	-12%	11µM*	-5
COc1ccc(N2CC(NC(=O)c3ccco3)CC2=O)cc1OC (stereo unspecified)	.	-12%[46 µM]	.	.	.
COc1ccc2cc(C(c3nnnn3C(C)(C)C)N3CCc4ccccc4C3)c(=O)[nH]c2c1 (stereo unspecified)	-10%	-12%	-22%	?	?
Cc1ccc(NC(=O)/C=C/c2ccco2)nc1	-2%	?	-3%	6%	-100*
O=C1CCCN1CCC1CCN(C2CC(=O)N(c3ccc(Cl)cc3)C2=O)CC1 (stereo unspecified)	-24%	9%	-7%	20µM*	0
COC(=O)/C=C/C(=O)Nc1ccc(O)c(Cl)c1	-2%	?	-13%	13µM*	0
COc1ccc(/C=c2\sc3nc(-c4ccccc4OC)nn3c2=O)c(OC)c1	3%	-22%	?	9%	26
Cc1ccc(S(=O)(=O)NCc2ccc3c(c2)cc(C)n3C)cc1	-12%	-17%	-7%	20µM*	?
Cc1cc(C)n(CC(=O)N/N=C/c2cc([N+](=O)[O-])ccc2O)n1	2%	?	?	-7%	19
COc1ccc([C@@H](C)C(=O)c2ccc(O)cc2O)cc1	.	.	-17%	-6%	.
CC(C)(C)c1cc(CN2CCCCC2)cc(C(C)(C)C)c1O	-28%	10%	-2%	14µM*	-23
O=[N+]([O-])c1ccccc1-c1ccc(C(=S)N2CCCC2)o1	.	11%[46 µM]	.	2.2µM*	.
Cc1ccc(C)c(/C(O)=C2/C(=O)C(=O)N(CCN3CCOCC3)C2c2ccc(C)o2)c1 (stereo unspecified)	-3%	-5%	-15%	?	-4
COc1ccccc1CNC(=O)CSc1ncc(S(=O)(=O)c2ccc(C)c(Cl)c2)c(=O)[nH]1	.	5%[46 µM]	.	.	.
COc1ccc(/C=N/NC(=O)CCn2cnc(-c3ccccc3)c2-c2ccccc2)cc1	-4%	?	-5%	?	-108*
CCOC(=O)C1=C(N)OC(CCl)=C(C#N)C1c1ccsc1 (stereo unspecified)	6%	-2%	-6%	7.9µM*	-12
CC(C)(CC(=O)OCC(=O)Nc1ccc(F)c(Cl)c1)CC1=NS(=O)(=O)c2ccccc2N1	.	9%[46 µM]	.	.	.
Cc1ccc(NC(=O)CCN2CCN(C/C=C/c3ccccc3)CC2)cc1C	-13%	?	-13%	14µM*	0
N#CC1=C(N)SC(N)=C(C#N)C1c1ccc([N+](=O)[O-])cc1	?	?	?	10µM*	50
COc1cccc(-c2nnc3sc(-c4ccccn4)nn23)c1	-12%	?	22µM*	-1%	23
COc1ccc(N2C(=O)CC(SCC(=O)O)C2=O)cc1 (stereo unspecified)	6%	0%	-15%	?	6
CCOC(=O)NNc1ccc2nonc2c1[N+](=O)[O-]	.	.	.	18µM*	.
CCc1ccc(C2C(C(=O)Nc3ccccc3C)=C(C)Nc3nc(SCc4cccc(OC)c4)nn32)cc1 (stereo unspecified)	.	-13%[46 µM]	.	.	.
Cc1ccc(S(=O)(=O)N2CCN(C(=O)CSc3nnnn3C)CC2)c(C)c1	.	.	.	25µM*	.
COC(=O)NC(/C(C(=O)OC)=C(\C)NCc1ccccc1)c1ccco1 (stereo unspecified)	.	.	.	18%[13.5 µM]	.
SMILES	ALOX12 inhib	LMNA splice mod	HPGD block	ALDH1A1 inh	PNC inhibitor
CN(C)CCn1c(CO)nc2c1c(=O)n(C)c(=O)n2C	-1%[11.4 µM]	.	-10%	-1%[13.5 µM]	.
CC(C)(C)OC(=O)NCC(=O)Oc1cc2oc(=O)cc(-c3ccccc3)c2cc1Cl	-2%	?	?	25µM*	?
COC(=O)c1nc2n(n1)C(c1cccc(Cl)c1)C1=C(CCCC1=O)N2 (stereo unspecified)	-2%	-3%	16µM*	18%	9
CC(=O)O[C@]1(C(C)=O)CC[C@@H]2[C@@H]3C=C(Cl)C4=CC(=O)[C@H]5C[C@@H]5[C@]4(C)[C@H]3CC[C@]21C	0%[25.6 µM]	-6%	0%	5%[20.9 µM]	.
COc1ccc(/C=N/N2CCOCC2)cc1COc1ccc(Cl)cc1	-3%	-8%	-8%	3%	-111*
CC1SC(c2cccc(Cl)c2)NC1=O (stereo unspecified)	2%	5%	?	11µM*	-10
Cc1cccc(C(=O)Nc2cc(-c3ccccc3F)nn2-c2ccccc2)c1	.	-12%[46 µM]	.	.	.
NCC1O[C@@H](OC2C(N)C[C@H](N)[C@@H](O[C@H]3OC(CO)C(O)C(N)C3O)C2O)C(O)C(O)C1O (stereo partly specified)	-4%	.	-7%	7%	.
